# Bioassay records from PubChem.
# A selection: hits, their analogues and other compounds. The true share with any hit is near 4.2%.
# tim10-1 inh: tim10-1 yeast growth inhibition. S. cerevisiae tim10-1 ts strain growth, BacTiter-Glo, 24 h. inhibition, % at 20 µM. 330,000 compounds, 2.2% hits. AID 463190;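 active means inhibition of at least 40%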;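 further: mutant grown at 25 °C; 0% = DMSO wells with yeast and 100% = wells holding no yeast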
# tim23-1 inh: growth inhibitors of tim23-1 mutant yeast. 330,000 compounds, 1.3% hits. S. cerevisiae tim23-1 growth, BacTiter-Glo luminescence, 24 h. inhibition, % at 20 µM;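 active means growth inhibition of the mutant yeast at or above 50%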;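 further: temperature-sensitive mutant grown at 25 °C; plate controls were DMSO-treated mutant yeast for no effect and medium wells lacking yeast for full effect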
# NALP1 inh: inhibitors of NALP1 inflammasome in yeast | S. cerevisiae NALP1/ASC/caspase-1 growth, X-gal OD620, 72 h | inhibition, % at 10 µM | 280,000 compounds, 0.61% hits | AID 2071; in the data active means inhibition mostly above about 24%, no sharp cut-off; inactive means mostly below about 32%
# TIM10 inh: TIM10 yeast growth inhibition. 330,000 compounds, 1.4% hits. inhibition, % at 10 µM. S. cerevisiae TIM10 strain growth, BacTiter-Glo luminescence, 24 h. AID 463195;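 active means inhibition of 40% or more at the single tested concentration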;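 further: wild-type TIM10 isogenic control strain grown at permissive 25 °C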
# NALP3 yeast inh: inhibitors of NALP3 inflammasome in yeast. Yeast reconstituted NLRP3/ASC/caspase-1, beta-gal luminescence, 24 h. inhibition, % at 10 µM. 330,000 compounds, 0.39% hits;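 active means inhibition of 50% or more; inactive means inhibition below 50%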;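 further: plate controls were induced DMSO wells for no effect and uninduced yeast grown without galactose for full effect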
# V-ATPase pH: yeast V-ATPase proton transport regulation by pHLuorin | 350,000 compounds, 0.37% hits | S. cerevisiae, pHLuorin cytosolic pH fluorescence | response, % at 10 µM; in the data active means response mostly above about 7.3%, no sharp cut-off; inactive means mostly below about 5.4%; further: actives read high
# * = called active by the depositor; . = not tested or not shown.
SMILES,tim10-1 inh,tim23-1 inh,NALP1 inh,TIM10 inh,NALP3 yeast inh,V-ATPase pH
FC(F)(F)c1nc2ccccc2n2c(-c3c(Cl)cccc3Cl)nnc12,31,43,-3,0,16,-4
Cc1cc(C)c(S(=O)(=O)c2cccc(C)c2C)c(=O)[nH]1,19,10,33*,-3,7,-1
Cc1ccc(C(=O)OCC(=O)c2c[nH]c3ccccc23)cc1,-3,18,33,15,17,.
O=C(N[C@@H](Cc1ccccc1)C(=O)NC1CCCCC1)c1ccco1,11,6,45,-11,7,-3
CN(C)CCNc1ncnc2c1sc1nc(-c3ccccc3)c3c(c12)CCCC3,10,4,45*,7,9,1
C[C@H]1CN([C@@H](C)CO)C(=O)c2cccc(NC(=O)C3CC3)c2O[C@H]1CN(C)Cc1ccncc1,-3,8,.,-7,10,-2
O=C(CCl)NN1C(=O)NC2(CCCCC2)C1=O,-2,6,-6,12,17,-3
COc1cccc(OC)c1C(=O)OCCCOC(=O)c1c(OC)cccc1OC,26,28,28*,11,11,-1
O=C(NNC(=S)Nc1ccccc1Cl)C1CC1,14,-10,24,-2,10,-7
Cc1ccc(NC2CCCN(C(=O)c3ccoc3)C2)cc1C (stereo unspecified),-4,-10,10,7,8,-4
CC(=O)Nc1ccc(NC(=O)CCN2C(=O)c3ccccc3C2=O)cc1,34,6,44*,-2,-5,-1
Cc1ccc(/C=N/NC(=O)c2cccs2)s1,-14,7,0,-1,25,-1
CCCc1nc2oc3cc(OC)ccc3c(=O)c2c(=O)n1Cc1ccco1,22,0,12,-17,-1,2
COc1cccc(NC(=O)C23CCC(C)(C(=O)O2)C3(C)C)c1 (stereo unspecified),25,16,39*,-2,1,0
O=C(c1ccc(F)cc1)N1CCOCC1,-1,0,26*,6,4,-1
CCOC(=O)c1cc(-c2ccc(Cl)s2)[nH]n1,27,27,44*,23,-11,-3
c1ccc(Cn2nnc3c(NCc4ccc5c(c4)OCO5)ncnc32)cc1,-2,3,.,-3,33,2
CCN1CCN(CCCNC(=O)C(NC(=O)C2CCC(C)CC2)C(C)C)CC1 (stereo unspecified),.,.,21,.,.,.
CCOC(=O)N1CCN(CC(O)COc2ccccc2C(C)CC)CC1 (stereo unspecified),-39,0,26*,-54,18,4
Cc1cc(Br)ccc1NC(=O)CN1C(=S)NC(C)(C)CC1C (stereo unspecified),19,-3,29*,5,-4,1
CCCN1CCC(=O)N(CCSc2ccc(NC(C)=O)cc2)CC1,0,0,-3,6,14,-4
Oc1csc(Cc2nc(-c3ccc(-c4ccccc4)cc3)cs2)n1,21,7,8,12,12,-1
COc1ccc(N(C(C)C(=O)NCc2ccco2)S(C)(=O)=O)cc1 (stereo unspecified),17,8,1,5,-7,2
COc1cccc(C(=O)O/N=C(\N)c2ccccn2)c1OC,39,4,-9,-5,-6,2
COc1c(F)c(F)c(C(=O)Nc2ccccc2N2CCN(C(=O)C(C)C)CC2)c(F)c1F,19,-1,5,-8,-6,4
SMILES,tim10-1 inh,tim23-1 inh,NALP1 inh,TIM10 inh,NALP3 yeast inh,V-ATPase pH
CC1=CC2=NC(=O)CC(C)(C(=O)N(CC(=O)NC(C)C)C3CCCC3)N2C=C1 (stereo unspecified),0,11,1,-5,16,.
O=C(NCC1CCCCC1)c1ccc([N+](=O)[O-])cc1,8,18,16,-1,24,-1
CSc1nc2ccc(NC(=O)c3nn(C(C)C)c(=O)c4ccccc34)cc2s1,23,5,.,24,2,3
OC(COc1cccc2ccccc12)CN1CCN(c2ccc(Cl)cc2)CC1 (stereo unspecified),21,15,18,17,45,-1
O=C(CCN1C(=O)C2CC=C(Cl)CC2C1=O)NC1CCCCC1 (stereo unspecified),1,1,42*,0,2,5
O=C(CN1CCN(Cc2ccc(F)cc2Cl)C1=O)NCCc1ccccc1,22,14,-15,-4,11,1
COCCOC(=O)c1c(C)oc2ccc(OC(=O)c3cccs3)cc12,17,25,12,10,33,-1
COc1ccc(C2(CNC(=O)Cc3ccc(OC)c(OC)c3)CCOCC2)cc1,6,5,25*,-10,17,-2
Cc1cccc(NC(=S)NC(=O)c2ccc(Br)o2)c1C,-4,-1,-25,-2,45,-2
C/C(=N\Nc1nc(C)cc(-c2ccccc2)n1)c1ccccc1,-5,-2,4,8,28,-1
COc1cccc(C(=O)Oc2ccc(N3C(=O)CCC3=O)c(C)c2)c1,7,14,35*,3,15,-3
CCOC(=O)C1CCCN(C(=O)CCn2nnnc2CN2CCOCC2)C1 (stereo unspecified),33,9,35*,0,14,-5
CN(CC(=O)NCc1ccccc1)S(=O)(=O)c1cnc[nH]1,-10,0,45*,5,12,3
COCCCOc1cc(NCc2ccccc2)c2ncn(C(C)C)c2c1,28,35,.,14,14,-2
O=c1ccc(N=Nc2ccccc2)ccc1O,.,.,14,.,.,44*
CCCOC(=O)c1ccc(NC(=O)/C=C/c2cccs2)cc1,-6,41,61*,17,30,-1
COc1ccc(Cn2c(=O)c3cccnc3n(Cc3ccc([N+](=O)[O-])cc3)c2=O)cc1,5,-16,32*,-17,-20,-4
CN=C1SC(CC(=O)Nc2cccc(Cl)c2Cl)C(=O)N1C (stereo unspecified),8,-5,-3,8,-6,-2
O=C(COc1ccc([N+](=O)[O-])cc1Cl)NCCc1ccccc1,-8,13,73*,1,37,0
CNC(=O)c1ccsc1NC(=O)C1CCN(S(=O)(=O)c2ccc(Cl)s2)CC1,30,49,.,21,3,-1
Cc1cc(C)c2c(c1)/C(=N/NS(=O)(=O)c1ccc(Br)cc1)CCC2,21,1,38*,0,13,-2
CCCCCC1CCC(C(=O)O)CC1 (stereo unspecified),24,12,27*,11,35,4
